Assay results from PubChem BioAssay.
Active and inactive are the calls of the source.

How the values were obtained:
[1] = test system: Human papillomavirus type 1a protein E7 (residues 44-93); assay: HPV1a E7 fragment binders on microarrays, primary screen, biochemical, small-molecule microarray, residues 44-93, 635 nm fluorescence (AID 1108); details: small-molecule microarray binding, fluorescence 635 nm; higher = more signal;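 also: E7 fragment applied at 1 µg/mL in TBST for 1 h at 4 C; score combines spot fluorescence with its signal to noise ratio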
[2] = modulators of HCV replicon luciferase signal, primary screen, HCV replication inhibitor project, Huh7 cells, luciferase reporter (AID 1109); details: 48 h, higher = more signal;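 also: huh7 hepatoma cells harbouring a luciferase neomycin HCV replicon reporter; luciferase luminescence as measure of HCV replicon replication; test concentration not given here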
[3] = molecular target: Left-right determination factor 2 (Homo sapiens) (UniProt O00292); assay: LEFTY2 binders on small-molecule microarrays, primary screen, biochemical, small-molecule microarray, 635 nm fluorescence scan (AID 1110); details: LEFTY2 binding, higher = more signal
Left-right determination factor 2 (Homo sapiens), sequence (O00292 whole entry, looked up): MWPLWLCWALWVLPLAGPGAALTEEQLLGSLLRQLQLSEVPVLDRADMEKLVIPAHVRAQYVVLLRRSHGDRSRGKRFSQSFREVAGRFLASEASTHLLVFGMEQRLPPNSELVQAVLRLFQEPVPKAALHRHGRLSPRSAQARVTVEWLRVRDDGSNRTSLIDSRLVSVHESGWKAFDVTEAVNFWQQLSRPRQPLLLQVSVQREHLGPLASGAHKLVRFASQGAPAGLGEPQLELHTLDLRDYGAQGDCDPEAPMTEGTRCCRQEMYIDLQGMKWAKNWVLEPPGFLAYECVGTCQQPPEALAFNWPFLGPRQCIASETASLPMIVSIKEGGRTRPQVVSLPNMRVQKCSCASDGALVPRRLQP

[4] = molecular target: Calmodulin-1 (Homo sapiens) (UniProt P0DP23); assay: CALM1 binders on microarrays, EGTA buffer, profiling panel, biochemical, small-molecule microarray, Cy5-labelled CALM1 (AID 1111); details: Cy5-CALM1 binding fluorescence, higher = more signal;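 also: labelled calmodulin applied in Tris saline Tween buffer holding calcium plus EGTA and DTT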
[5] = molecular target: Calmodulin-1 (Homo sapiens) (UniProt P0DP23); assay: calcium-bound CALM1 binders on microarrays, profiling panel, artefact control for SMM control-protein annotation, biochemical, small-molecule microarray, Cy5-labelled CALM1, plus calcium (AID 1112); details: Cy5-CALM1 binding fluorescence, higher = more signal;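 also: score merges spot fluorescence with signal to noise from triplicate slides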
[6] = small-molecule microarray binders of probe aWnt5a, primary screen, biochemical, biotinylated probe, 635/667 nm fluorescence (AID 1113); details: higher = more signal;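 also: score merges 667 nm fluorescence intensity with signal-to-noise per printed feature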
[7] = small-molecule microarray binders of probe aShh, primary screen, biochemical, biotinylated probe, 635/667 nm fluorescence (AID 1114); details: higher = more signal;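 also: probe is biotin-labelled aShh protein from a stem cell growth factor screen; measures binding of labelled protein to compounds printed on the slide; score merges feature fluorescence at 667 nm with signal-to-noise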
[8] = small-molecule microarray binders of probe aNog, primary screen, biochemical, biotinylated probe, 635/667 nm fluorescence (AID 1115); details: higher = more signal;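 also: probe is biotinylated aNog protein used at 0.15 µg/mL for 1 h at 4 C; z-score combines 667 nm fluorescence of each spot with its signal to noise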
[9] = molecular target: Torsin-1A-interacting protein 1 (Homo sapiens) (UniProt Q5JTV8); assay: LAP1 binders from COS7 cell lysate, primary screen, small-molecule microarray, 635/667 nm fluorescence (AID 1116); details: COS7-hLAP1 lysate binding, 635 nm fluorescence, higher = more signal
Torsin-1A-interacting protein 1 (Homo sapiens), sequence (Q5JTV8 whole entry, looked up): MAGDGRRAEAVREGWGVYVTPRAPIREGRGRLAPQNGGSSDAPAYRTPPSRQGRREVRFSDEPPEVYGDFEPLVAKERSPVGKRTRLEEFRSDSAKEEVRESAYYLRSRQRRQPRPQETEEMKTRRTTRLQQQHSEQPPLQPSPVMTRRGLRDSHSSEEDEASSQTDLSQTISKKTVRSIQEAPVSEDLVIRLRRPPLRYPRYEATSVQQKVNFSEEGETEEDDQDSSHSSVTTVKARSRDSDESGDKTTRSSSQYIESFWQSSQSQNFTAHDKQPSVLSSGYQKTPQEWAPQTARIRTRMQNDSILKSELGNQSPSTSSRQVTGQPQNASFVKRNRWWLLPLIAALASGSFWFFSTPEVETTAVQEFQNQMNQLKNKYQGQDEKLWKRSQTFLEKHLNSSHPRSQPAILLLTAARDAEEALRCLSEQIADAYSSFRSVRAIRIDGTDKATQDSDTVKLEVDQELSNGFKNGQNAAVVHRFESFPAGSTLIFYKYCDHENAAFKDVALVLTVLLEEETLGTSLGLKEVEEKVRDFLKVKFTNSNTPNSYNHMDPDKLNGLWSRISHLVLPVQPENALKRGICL

[10] = molecular target: Alpha-bungarotoxin (Bungarus multicinctus) (UniProt P60615); assay: alpha-bungarotoxin binders on microarray, profiling panel, artefact control for SMM control protein annotation, biochemical, small-molecule microarray, Alexa647 label, 635/667 nm fluorescence (AID 1117); details: alpha-BTX-A647 binding fluorescence, higher = more signal
Alpha-bungarotoxin (Bungarus multicinctus), sequence (P60615 whole entry, looked up): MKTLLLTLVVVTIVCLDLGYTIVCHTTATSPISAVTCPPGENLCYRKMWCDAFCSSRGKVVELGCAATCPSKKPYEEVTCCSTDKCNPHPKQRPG

Albumin (Bos taurus) = Albumin (Bos taurus) (UniProt P02769); assay: bovine serum albumin binders on microarray, profiling panel, artefact control for SMM control protein annotation, biochemical, small-molecule microarray, Alexa647 label, 635/667 nm fluorescence (AID 1118); details: BSA-A647 binding, fluorescence 635 nm, higher = more signal;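 also: score merges 667 nm emission intensity and signal-to-noise per printed compound spot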
Albumin (Bos taurus), sequence (P02769 whole entry, looked up): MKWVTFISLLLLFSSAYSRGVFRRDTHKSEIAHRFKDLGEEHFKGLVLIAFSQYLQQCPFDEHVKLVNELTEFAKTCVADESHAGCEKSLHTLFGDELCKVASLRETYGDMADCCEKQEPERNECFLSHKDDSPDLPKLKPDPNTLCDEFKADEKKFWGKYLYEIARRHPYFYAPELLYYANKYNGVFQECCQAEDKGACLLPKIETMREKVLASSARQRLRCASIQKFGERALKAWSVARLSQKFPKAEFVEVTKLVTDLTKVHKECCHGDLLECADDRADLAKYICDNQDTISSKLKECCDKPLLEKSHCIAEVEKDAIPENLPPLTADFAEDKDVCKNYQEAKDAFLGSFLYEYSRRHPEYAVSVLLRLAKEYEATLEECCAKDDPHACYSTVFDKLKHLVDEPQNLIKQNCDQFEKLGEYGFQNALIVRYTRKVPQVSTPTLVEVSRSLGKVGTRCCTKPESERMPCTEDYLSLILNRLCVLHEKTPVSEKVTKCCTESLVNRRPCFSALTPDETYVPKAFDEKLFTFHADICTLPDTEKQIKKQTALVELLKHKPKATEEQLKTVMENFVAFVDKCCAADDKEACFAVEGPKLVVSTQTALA

[11] = small-molecule microarray binders of probe aXIP, primary screen, biochemical, NeuroSMM set, 635/667 nm fluorescence (AID 1119); details: higher = more signal, called active from +8 up or from −8 down;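 also: probe is the protein aXip251-270 applied at 1 µg/mL to compound-printed slides; binding of probe to printed compounds measured as 667 nm fluorescence plus signal to noise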
[12] = small-molecule binders of probe aNOTCH3, primary screen, biochemical, small-molecule microarray, 635/667 nm fluorescence (AID 1120); details: higher = more signal;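 also: probe is a biotin-tagged antibody raised against NOTCH3 rather than NOTCH3 protein; score merges spot fluorescence near 667 nm with spot signal to noise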
[13] = small-molecule binders of probe aNOTCH2, primary screen, biochemical, small-molecule microarray, 635/667 nm fluorescence (AID 1121); details: higher = more signal;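 also: score merges feature fluorescence read at 667 nm with its signal to noise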
[14] = molecular target: Carbonic anhydrase 2 (Homo sapiens) (UniProt P00918); assay: CAII small-molecule binders, profiling panel, biochemical, small-molecule microarray, Alexa647-labelled CAII (AID 1122); details: CAII-A647 binding fluorescence, higher = more signal
[15] = COS7 lysate on small-molecule microarray, probe aHis, 635 nm (AID 1123); details: COS7 cell lysate, fluorescence, higher = more signal;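 also: z-score combines 667nm fluorescence intensity with signal-to-noise per printed compound spot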
[16] = compound binding in COS7 lysate, probe aLAP1, primary screen, cell lysate, small-molecule microarray (AID 1124); details: probe aLAP1, fluorescence, higher = more signal;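 also: lysate comes from COS7 cells expressing LAP1 and is applied at 0.3 µg/mL; score merges spot fluorescence near 667 nm with signal-to-noise over triplicate slides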
Sam68 (KHDRBS1) = assay: Sam68 small-molecule binders, primary screen, biochemical, small-molecule microarray, 635 nm fluorescence (AID 1125); details: small-molecule microarray binding, higher = more signal;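 also: score merges 667 nm channel intensity with signal to noise over triplicate slides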
[17] = test system: Chordin-like protein 2 (CHRDL2); assay: CHRDL2 small-molecule binders, primary screen, biochemical, small-molecule microarray, 635 nm fluorescence (AID 1126); details: small-molecule microarray binding, fluorescence 635 nm; higher = more signal;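 also: printed compound slides probed with Chrdl2 protein at 4 µg/mL for 1 h at 4 C; score merges 667 nm emission intensity with signal to noise over three replicate slides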
[18] = molecular target: Concanavalin-A (Canavalia ensiformis) (UniProt P02866); assay: ConA small-molecule binders, primary screen, artefact control for SMM control protein annotation, biochemical, small-molecule microarray, Alexa647 label, 635 nm (AID 1127); details: ConA-A647 binding fluorescence, higher = more signal;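 also: z combines 667 nm emission intensity with signal-to-noise across three replicate slides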
Concanavalin-A (Canavalia ensiformis), sequence (P02866 whole entry, looked up): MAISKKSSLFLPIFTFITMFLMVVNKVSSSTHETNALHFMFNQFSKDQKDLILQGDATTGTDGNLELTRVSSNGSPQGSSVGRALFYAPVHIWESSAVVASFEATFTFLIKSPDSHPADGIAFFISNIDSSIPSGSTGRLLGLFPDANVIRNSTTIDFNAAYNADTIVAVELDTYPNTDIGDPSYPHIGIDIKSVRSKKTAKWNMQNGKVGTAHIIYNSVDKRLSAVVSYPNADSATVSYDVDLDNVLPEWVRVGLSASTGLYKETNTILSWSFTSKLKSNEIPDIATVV

| Structure (SMILES) | composite z-score [1] | z-score [2] | composite z-score [3] | composite z-score [4] | composite z-score [5] | composite z-score [6] | composite z-score [7] | composite z-score [8] | composite z-score [9] | composite z-score [10] | composite z-score (Albumin (Bos taurus)) | composite Z-score [11] | composite z-score [12] | composite z-score [13] | composite z-score [14] | composite z-score [15] | composite z-score [16] | composite z-score (Sam68 (KHDRBS1)) | composite z-score [17] | composite z-score [18] |
| --- | --- | --- | --- | --- | --- | --- | --- | --- | --- | --- | --- | --- | --- | --- | --- | --- | --- | --- | --- | --- |
| [N-]=[N+]=NCc1ccccc1[C@@H]1OC(c2ccc(OCCCO)cc2)=N[C@]1(Cc1ccccc1N=[N+]=[N-])C(=O)O | 0.98 | -0.909 | -0.0061 | 1.4 | 0.774 | 0.496 | 0.541 | 1.7 | 0.697 | 1.55 | 1 | -0.164 (inactive) | 0.663 | 0.481 | 0.566 | 2.4 | 0.262 | 1.31 | -0.126 | 1.13 |
| COC(=O)C(CC#Cc1ccc2c(c1)[C@]1(C(=O)N2)[C@H](c2ccc(OCCO)cc2)N2[C@H](c3ccccc3)[C@H](c3ccccc3)OC(=O)[C@H]2[C@@H]1C(=O)N1CCCCCCC1)C(=O)OC | 1.32 | -0.851 | 1.62 | 2.73 | 1.29 | 1.25 | 2.81 | 2.33 | 4.91 | 2.62 | 0.576 | 4.71 (inactive) | 1.75 | 0.967 | 0.933 | 3.5 | 1.65 | 1.3 | 1.52 | 1.21 |
| CCCC[C@H]1OB(O)C[C@H]2C1=C(COc1ccccc1)C[C@H]1C(=O)C=CC(=O)[C@H]12 | 0.0194 | -1.36 | 0.406 | -0.415 | -0.68 | -0.152 | -0.283 | -0.295 | 0.0135 | -0.388 | -0.339 | 0.229 (inactive) | -0.0333 | -0.0942 | -0.173 | -0.145 | -0.317 | 0.564 | 0.647 | 0.315 |
| C=CCC(OC(C)=O)[C@@H]1[C@@H](N(Cc2cc3ccccc3o2)C(=O)Cc2ccc(OC)cc2)c2cc(OCCCO)ccc2N1C(=O)c1ccc2ccccc2n1 (stereo not given in full) | -0.329 | -0.814 | 0.0809 | -0.154 | -0.292 | 0.0573 | -0.0362 | -0.0381 | 0.461 | 1.08 | 0.277 | -0.0847 (inactive) | 0.0642 | -0.0303 | -0.0176 | 0.361 | -0.156 | -0.11 | 0.498 | 0.0557 |
| C[C@]1(C(=O)O)c2ccccc2C(=O)N(Cc2cc(F)cc(C(F)(F)F)c2)[C@H]1c1ccc(CO)cc1 | 0.156 | 0.475 | 0.324 | -0.16 | -0.348 | 0.0044 | -0.0035 | -0.0446 | -0.0131 | -0.408 | 0.286 | -0.228 (inactive) | -0.0126 | -0.182 | 0.677 | 1.6 | -0.276 | 0.0491 | 0.447 | 0.255 |
| Cc1ccccc1C(O)C1C=CC2C(=O)N(c3ccccc3)C(=O)C2N1Nc1ccccc1 (stereo not given) | 0.0932 | 1.31 | 0.256 | 2.12 | 0.585 | 0.0437 | 0.108 | 0.189 | 1.54 | 1.1 | 0.944 | 0.738 (inactive) | 0.312 | -0.0485 | 0.781 | 2.94 | 0.0139 | 1.29 | -0.147 | 1.14 |
| [N-]=[N+]=Nc1ccccc1[C@@H]1OC(c2ccc(OCCCO)cc2)=N[C@]1(Cc1ccccc1)C(=O)NCCN1CCOCC1 | 1.5 | -2.41 | -0.429 | -0.0408 | 0.741 | 0.0044 | 0.185 | 0.996 | 1.52 | 1.23 | 0.981 | 0.0561 (inactive) | 0.156 | -0.0482 | 0.607 | 2.86 | 0.946 | 0.96 | -0.377 | 0.355 |
| C=CCC(OC(C)=O)[C@@H]1[C@@H](N(Cc2cccc3ccccc23)C(=O)c2ccc(-c3ccccc3)cc2)c2cc(OCCCO)ccc2N1C(=O)Cc1ccc2ccccc2c1 (stereo not given in full) | -0.515 | -0.105 | -0.181 | 0.858 | 0.912 | 0.0399 | 0.0278 | -0.0773 | 0.438 | 0.106 | 0.364 | -0.902 (inactive) | 0.0276 | -0.0809 | 0.268 | 0.376 | 0.0109 | -0.518 | 0.0624 | -0.214 |
| CCCC[C@H]1C[C@@H]1[C@@H]1N(C(C)=O)[C@H](c2cccc(OC)c2)CC12CC2 | -0.223 | -0.103 | -0.305 | 1.03 | 0.878 | -0.0276 | 0.0278 | -0.643 | 0.632 | 0.154 | 0.219 | 0.797 (inactive) | 0.0026 | 0.0112 | 0.202 | 0.808 | 0.603 | -0.658 | -1 | -0.745 |
| COC(=O)[C@@]1(Cc2ccc(F)cc2)[C@H]2c3cc(C(=O)N(C)C)n(CCc4ccc(O)c(O)c4)c3C[C@H]2CN1C(=O)c1ccccc1 | 0.148 | -1.78 | -0.0362 | 0.584 | 0.813 | 0.183 | -0.214 | 0.2 | 1.18 | 0.0055 | 0.508 | 0.964 (inactive) | 0.0807 | 0.256 | 0.863 | 3.26 | 0.541 | 0.0409 | -0.938 | 0.227 |
| COc1ccc(C(O)C2C=CC3C(=O)N(c4ccccc4)C(=O)C3N2Nc2ccc(C#N)cc2)cc1OCc1ccccc1 (stereo not given) | 1.04 | -0.738 | -0.165 | 2.32 | 1.29 | 0.0497 | 0.171 | 0.1 | 2.54 | 1.16 | 1.06 | -0.502 (inactive) | 0.291 | 0.131 | 0.634 | 2.01 | 1.17 | 1.3 | -0.333 | 1.1 |
